Screening results: PubChem BioAssay, National Center for Advancing Translational Sciences (NCATS)
LmPK inh = qHTS Assay for Inhibitors of Leishmania Mexicana Pyruvate Kinase (LmPK) | Potency, µM (doses to about 57.5 µM), inactives show at the highest dose activity change, negative = inhibition, usual class: inhibitors | purified LmPK, Kinase-Glo ATP luminescence, 1 h | hit rate 0.37% among 290,000; further: potency means the concentration at half of the fitted maximal effect; on the % scale 0 is the no-effect control and ±100 the full control effect
Target sequence (Q27686 whole entry, looked up): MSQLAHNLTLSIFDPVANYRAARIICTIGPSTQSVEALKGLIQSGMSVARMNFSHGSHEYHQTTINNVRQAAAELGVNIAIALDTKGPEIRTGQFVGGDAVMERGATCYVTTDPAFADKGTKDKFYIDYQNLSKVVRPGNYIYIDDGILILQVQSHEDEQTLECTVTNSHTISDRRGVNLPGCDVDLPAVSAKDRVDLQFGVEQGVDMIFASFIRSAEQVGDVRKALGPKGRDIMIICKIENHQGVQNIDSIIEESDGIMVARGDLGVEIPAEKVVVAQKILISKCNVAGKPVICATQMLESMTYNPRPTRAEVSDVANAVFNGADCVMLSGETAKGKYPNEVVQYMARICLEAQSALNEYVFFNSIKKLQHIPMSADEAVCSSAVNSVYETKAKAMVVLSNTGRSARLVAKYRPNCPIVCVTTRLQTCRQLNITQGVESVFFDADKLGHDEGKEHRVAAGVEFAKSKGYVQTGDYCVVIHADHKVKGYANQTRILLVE
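ATP generated from ADP (0.1 mM) and PEP (0.5 mM) by 0.1 nM LmPK over 1 h at room temperature (pH 7.2 imidazole buffer) was detected by coupled luciferase luminescence. Values were normalized to uninhibited and no-enzyme wells.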
Cycloheximide cs = Cycloheximide Counterscreen for Small Molecule Inhibitors of Shiga Toxin; cell reporter, cycloheximide protein synthesis inhibition counterscreen; max response, %; hit rate 12% among 300,000; AID 2314, 2010; in the data active means max response mostly above about 13%, no sharp cut-off; inactive means mostly below about 14%; further: read at 38.3 µM for the half of the compounds with a filed dose; 0% is about no effect
Pf growth 96h = Primary qHTS for delayed death inhibitors of the malarial parasite plastid, 96 hour incubation; P. falciparum luciferase reporter growth, 96 h; Potency, µM (highest dose often 28.7 µM), for inactives: top-dose activity change, negative = inhibition, most hits filed as inhibitors; hit rate 6.9% among 320,000; AID 504834, 2011; further: potency means the concentration at half of the fitted maximal effect; on the % scale 0 is the no-effect control and ±100 the full control effect
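Two parasite generations (96 h, 37 C, 5% CO2) of compound exposure in infected erythrocytes (0.05% parasitemia, 2% hematocrit). Luciferase-reporter P. falciparum; decreased luminescence indicates inhibited growth, aimed at apicoplast-acting delayed death.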
Pf growth 48h = Primary qHTS for delayed death inhibitors of the malarial parasite plastid, 48 hour incubation | P. falciparum luciferase growth in erythrocytes, 48 h | Potency, µM (doses to about 28.7 µM), for the others: at the highest dose activity change, negative = inhibition, actives largely listed as inhibitors | hit rate 5.9% among 310,000 | AID 504832, 2011; further: potency means the concentration at half of the fitted maximal effect; on the % scale 0 is the no-effect control and ±100 the full control effect
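Parasite viability was followed by luminescence of a genomically integrated firefly luciferase. Cultures held 0.1% parasitemia at 2% hematocrit (final), incubated under 5% CO2 at 37 C.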
Shiga toxin inh = A qHTS for Small Molecule Inhibitors of Shiga Toxin; inhibition, % at 38.7 µM; Vero cells, Shiga toxin protein synthesis inhibition reporter; hit rate 9.2% among 290,000; in the data active means inhibition mostly above about 28%, no sharp cut-off; inactive means mostly below about 43%; further: 0% is about no effect
An asterisk follows results filed as active; i = inactive; ? = inconclusive; / = not tested or not shown; + = active, no number; [ ] = another dose, or the depositor's remark. Shown are actives, neighbours in structure and some others; about 22% of the full set was active somewhere. Unless noted, the call rests on the fitted dose curve; in most records, active means well fitted inhibition curve with a large enough effect; inconclusive means small, poorly fitted or top-dose-only effect, or another doubt; inactive means no such curve, though single readings can be large or run the other way.

SMILES	LmPK inh	Cycloheximide cs	Pf growth 96h	Pf growth 48h	Shiga toxin inh
CCOC(=O)N1CCN(C(=O)CSc2nnc(CNC(=O)c3c(F)cccc3Cl)o2)CC1	-2.5%	-4.9	11.7µM*	13.5%	-15.9
CC(C)CCNC(=O)CSc1nc2ccccc2s1	2.0%	8.4	113.2%	58.4%	4.2
COc1ccc(-c2c(C)oc3cc(O)cc(O)c3c2=O)cc1OC	6.9%	-1.4	?	1.8%	38.5
O=C(NCc1nnc(SCC(=O)N2CCC(Cc3ccccc3)CC2)o1)c1ccccc1F	0.6%	5.7	13.1µM*	8.8%	-0.9
CCOc1cc2c(cc1OCC)-n1cccc1C(c1c(O)cccc1OC)NC2 (centres undefined)	2.2%	-1.5	-27.6%	13.1µM*	-10.6
COCc1ccc(C(=O)N2CCC(CCC(=O)Nc3cccc(C)c3)CC2)s1	0.2%	-3.9	10.4%	?	-17.3
COc1ccccc1CNC(=O)C(C)Sc1ccc(C)cc1 (centres undefined)	9.6%	-3.2	16.1%	2.4%	25.9
COc1ccc(-c2coc3cc(O)cc(O)c3c2=O)cc1OC	-2.7%	26.7*	36.9%	-2.5%	56.0*
S=C1Nc2ccccc2Sc2ccccc21	-2.4%	5.6	?	-25.3%	-6.0
Cc1ccc(Cn2c(=N)c(C#N)cc3c(=O)n4cccc(C)c4nc32)cc1	-6.5%	-0.9	14.7µM*	9.8%	-15.4
NC(=O)CSc1n[nH]c(=O)n1CCc1ccccc1	4.7%	1.9	-5.7%	-24.0%	-2.4
N#C/C(=C\c1cccnc1)C(=O)Nc1ccc(C(=O)O)cc1	1.9%	-1.7	-22.4%	4.2%	-5.9
O=C(Nc1cccc(C(=O)N2CCCCCC2)c1)c1ccco1	-7.7%	10.4*	-28.8%	13.4%	-2.0
C/C(Cn1nnc2ccccc21)=N\NC(=O)c1cccc(Br)c1	-3.9%	24.2*	?	12.6%	+
CCOC(=O)CC(=O)CSc1nc2c(C)c(C)ccc2cc1C	-6.6%	-3.2	17.1%	/	-4.7
COc1cccc(C(=O)C2CCCN(C3CCOCC3)C2)c1 (centres undefined)	6.0%	-2.1	2.33µM*	-2.2%	2.3
C/C(Cn1nnc2ccccc21)=N/OC(=O)c1c(F)cccc1F	-4.7%	12.7	21.2%	19.8%	-1.1
Cn1ccc(C(=O)NC(=S)N2CCSCC2)n1	-2.7%	12.2*	32.5%	-14.3%	12.1
Cc1[nH]c2ccccc2c1C(=O)C(=O)N(C)C1CCCCC1	0.9%	1.6	2.62µM*	2.62µM*	10.8
CCc1nc(Nc2ccc(N3CCN(C(C)=O)CC3)cc2)c2oc3ccccc3c2n1	-1.0%	18.1*	31.6%	10.4µM*	-4.5
Cc1ccc(C)c(-n2c3nc(=O)n(C)c(=O)c-3cc3ccccc32)c1	6.6%	-2.1	-22.0%	0.0%	-9.2
CC(Oc1ccccc1)C(=O)Nc1ccc(S(=O)(=O)N2CCOCC2)cc1 (centres undefined)	-1.3%	-0.9	-1.4%[5.75 µM]	-12.3%	14.3
Cc1ncsc1C(=O)Nc1nc2c(s1)CCCC2	?	62.0*	9.5%	/	105.9*
CCOc1ccc(C(=O)N2CCCC(c3nc(-c4ccc(C)o4)no3)C2)cc1 (centres undefined)	1.4%	4.1	?	-31.4%	66.8
CC(C)C[C@H](NC(=O)NC1CCCc2ccccc21)C(=O)O (some centres undefined)	-1.6%	-3.1	17.4%	2.33µM*	1.6
SMILES	LmPK inh	Cycloheximide cs	Pf growth 96h	Pf growth 48h	Shiga toxin inh
O=C(NCCCN1CCCC1=O)c1cccc(NS(=O)(=O)c2ccc(Br)cc2)c1	/	/	0.0%	?	/
CCn1ccnc1CN(C)Cc1cn(-c2cc(C)ccc2C)nc1-c1ccccc1	3.3%	-1.4	20.6%	?	12.3
CN(C)c1ccc(N2C(=NC(=O)COc3ccccc3)SC3CS(=O)(=O)CC32)cc1 (centres undefined)	-11.2%	24.8*	?	3.2%	45.7*
COc1ccc(OC)c(C(=O)NC2CCSc3ccccc32)c1 (centres undefined)	-6.5%	-1.6	?	?	-5.4
CCCCn1c(C)c(C(=O)O)c2cc(OC)ccc21	2.1%	-1.4	120.2%	6.2%	-12.5
COc1ccc(-c2csc(COC(=O)C(C)(C)C)n2)cc1	-4.9%	30.3*	112.0%	104.2%	74.9*
Cc1cc(C)c(C)c(S(=O)(=O)N2CCN(C(=O)CNC(=O)c3ccco3)CC2)c1C	/	/	5.4%	7.8%	/
c1ccc2c(c1)COC(CNC1CCCCC1)OC2	8.3%	11.3	3.9%	22.3%	10.1
CCOC(=O)N1CCN(C(C)C(=O)c2c[nH]c3ccccc23)CC1 (centres undefined)	12.3%	-2.5	?	/	-10.0
CC(C)N(C(C)C)S(=O)(=O)c1ccc(N2CCc3ccccc3C2)nc1	5.9%	31.7*	?	?	57.8*
COc1ccc(C(=O)Nc2cccc(C(C)=O)c2)cc1OC	?	30.2*	33.2%	67.5%	44.6
COc1ccc2c(c1)Sc1ccccc1N2	-14.0%	30.5*	?	-9.1%	29.1
COc1ccc(CNC(=O)COC(=O)/C=C/c2cccc(Br)c2)cc1OC	6.1%	4.0	-26.1%	i	-13.7
O=c1oc2ccccc2c(Nc2ccc3ccccc3c2)c1[N+](=O)[O-]	-1.9%	21.9*	?	?	105.0
COc1ccc(-c2sc(Nc3ccccc3)n[n+]2-c2ccc(F)cc2)cc1Br	1.0%	0.6	7.38µM*	?	-6.1
CS(=O)(=O)c1ccc(N2CCN(c3ccccn3)CC2)c([N+](=O)[O-])c1	2.2%	-8.6	-7.8%	-20.8%	-5.1
COC(=O)C1CC(=O)c2sccc2C1 (centres undefined)	-1.4%	-2.8	0.4%	0.0%	-6.2
COc1ccc(OC)c(/C=C/C(=O)OCC(=O)N2CCN(S(=O)(=O)c3ccc(C)cc3C)CC2)c1	/	/	11.6%	19.5%	/
Cc1cccc(NC(=O)CCC2CCN(C(=O)c3ccc(C)s3)CC2)c1	6.6%	22.4*	?	?	13.6
Cc1ccccc1N=CC=C1OC(C)(C)C(C)(C)O1	1.1%	-1.1	36.1%	8.28µM*	-8.8
O=c1c(-c2ccc(O)cc2O)coc2cc(O)cc(O)c12	9.9%	1.9	1.17µM*	86.7%	6.1
Cc1cc(Cl)ccc1OCC(=O)OCC(=O)Nc1cccnc1Cl	/	/	8.9%	-14.4%	/
CC(C)(C)C1CCc2onc(C(=O)Nc3ccc4c(c3)OCO4)c2C1 (centres undefined)	-0.8%	-3.2	?	16.1%	-8.0
